Experimental data reported in PubChem BioAssay (EPA / NIEHS).
Values joined by “and” are separate entries in the source; they are usually repeats but may differ in a detail not shown here. Identical values can stand only once. More than one record can exist for a structure, and the calls need not agree. Active and inactive are the calls of the source. How the source made its calls: active means hit-call score of the fitted dose curve at least 0.9, where 1 is the maximum; inactive means score below 0.9.

Assays:
[1] = BSK_hDFCGF_SRB: Viability Assessment in the BioMAP Diversity Plus: hDFCGF Assay (AID 2283061); conditions: primary human foreskin fibroblasts;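 further: cells exposed to compound for 24 h before the read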
Procedure, shortened: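 Readout is SRB absorbance at 560 nm, reflecting total protein in parallel cultures of human foreskin fibroblasts harvested 24 h after chemical dosing. Activity was fitted bidirectionally relative to DMSO.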

[2] = read-out: Monokine induced gamma interferon (MIG), CXCL9 (gene 4283); assay: BSK_hDFCGF_MIG: BioMAP Diversity Plus: hDFCGF Assay for Monokine induced gamma interferon (MIG) Biomarker Activity (AID 2283063); conditions: primary human foreskin fibroblasts; actives raise or lower the signal
Procedure, shortened: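 Chemicals were added to primary human foreskin fibroblast cultures, which were sampled 24 h later. MIG levels were then quantified by ELISA and responses fitted in both directions relative to DMSO.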

[3] = read-out: Matrix Metallopeptidase 1 (MMP1), MMP1 (gene 4312); assay: BSK_hDFCGF_MMP1: BioMAP Diversity Plus: hDFCGF Assay for Matrix Metallopeptidase 1 (MMP1) Biomarker Activity (AID 2283064); conditions: primary human foreskin fibroblasts; actives raise or lower the signal
Procedure, shortened: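 Primary human foreskin fibroblasts in the hDFCGF system were dosed with test chemical, and MMP1 was measured by ELISA 24 h later. Values come from bidirectional curve fitting against the DMSO baseline.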

[4] = read-out: Vascular cell adhesion molecule 1 (VCAM1), VCAM1 (gene 7412); assay: BSK_hDFCGF_VCAM1: BioMAP Diversity Plus: hDFCGF Assay for Vascular cell adhesion molecule 1 (VCAM1) Biomarker Activity (AID 2283065); conditions: primary human foreskin fibroblasts; actives raise or lower the signal;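 on AC50: VCAM-1 protein level quantified by ELISA after 24 h chemical exposure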
Procedure, shortened: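 Human foreskin fibroblast primary cells, chemical exposure 24 h; VCAM-1 by ELISA; bidirectional fit, DMSO = negative control/baseline.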

[5] = read-out: Plasminogen activator inhibitor-1 (PAI1), SERPINE1 (gene 5054); assay: BSK_hDFCGF_PAI1: BioMAP Diversity Plus: hDFCGF Assay for Plasminogen activator inhibitor-1 (PAI1) Biomarker Activity (AID 2283066); conditions: primary human foreskin fibroblasts; actives raise or lower the signal
Procedure, shortened: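 Human foreskin fibroblasts in the hDFCGF system were dosed with compound for 24 h; PAI-1 was quantified by ELISA. Bidirectional curve fitting used DMSO as negative control and baseline.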

[6] = read-out: Intercellular Adhesion Molecule 1 (ICAM1), ICAM1 (gene 3383); assay: BSK_KF3CT_ICAM1: BioMAP Diversity Plus: KF3CT Assay for Intercellular Adhesion Molecule 1 (ICAM1) Biomarker Activity (AID 2283067); conditions: primary human keratinocytes with fibroblasts; actives raise or lower the signal
Procedure, shortened: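 ICAM-1 levels are measured by ELISA 24 h after dosing a primary human co-culture of keratinocytes and foreskin fibroblasts. Activity in either direction is fitted relative to DMSO vehicle.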

[7] = read-out: Interferon-gamma inducible Protein 10 (IP10), CXCL10 (gene 3627); assay: BSK_KF3CT_IP10: BioMAP Diversity Plus: KF3CT Assay for Interferon-gamma inducible Protein 10 (IP10) Biomarker Activity (AID 2283068); conditions: primary human keratinocytes with fibroblasts; actives raise or lower the signal
Procedure, shortened: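 In a primary skin co-culture of keratinocytes and fibroblasts, IP-10 is quantified by ELISA at 24 h after dosing. SRB staining of parallel wells monitors overt toxicity. Curves are fitted both directions against DMSO.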

[8] = BSK_KF3CT_SRB: Viability Assessment in the BioMAP Diversity Plus: KF3CT Assay (AID 2283069); conditions: primary human keratinocytes with fibroblasts;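 further: total protein by sulforhodamine B staining as a cytotoxicity measure; read 24 h after compound addition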
Procedure, shortened: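 Human primary keratinocyte plus foreskin fibroblast co-culture exposed to chemicals for 24 h. Total protein measured by 0.1% sulforhodamine B staining after 10% TCA fixation, read at 560 nm; bidirectional fitting versus DMSO baseline.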

[9] = read-out: Interleukin-1 alpha (IL1a), IL1A (gene 3552); assay: BSK_KF3CT_IL1a: BioMAP Diversity Plus: KF3CT Assay for Interleukin-1 alpha (IL1a) Biomarker Activity (AID 2283070); conditions: primary human keratinocytes with fibroblasts; actives raise or lower the signal
Procedure, shortened: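 Human keratinocyte plus foreskin fibroblast primary co-culture, sampled 24 h after chemical dosing. IL-1a measured by ELISA; responses fitted bidirectionally against DMSO baseline (negative control), so gain or loss of signal both count.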

[10] = read-out: TIMP metallopeptidase inhibitor 2 (TIMP2), TIMP2 (gene 7077); assay: BSK_KF3CT_TIMP2: BioMAP Diversity Plus: KF3CT Assay for TIMP metallopeptidase inhibitor 2 (TIMP2) Biomarker Activity (AID 2283071); conditions: primary human keratinocytes with fibroblasts; actives raise or lower the signal
Procedure, shortened: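 Human primary keratinocyte/foreskin fibroblast co-culture dosed with chemical and sampled at 24 h. TIMP-2 levels quantified by ELISA; bidirectional fitting against DMSO negative control as baseline.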

[11] = read-out: Transforming growth factor beta 1 (TGFb1), TGFB1 (gene 7040); assay: BSK_KF3CT_TGFb1: BioMAP Diversity Plus: KF3CT Assay for Transforming growth factor beta 1 (TGFb1) Biomarker Activity (AID 2283072); conditions: primary human keratinocytes with fibroblasts; actives raise or lower the signal
Procedure, shortened: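 Human keratinocyte plus foreskin fibroblast primary co-culture, dosed with chemical for 24 h. TGF-b1 quantified by ELISA. Activity fitted bidirectionally against DMSO negative control as baseline.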

[12] = read-out: C-C motif chemokine 2 (Homo sapiens) (UniProt P13500); assay: BSK_KF3CT_MCP1: BioMAP Diversity Plus: KF3CT Assay for Monocyte Chemoattractant Protein 1 (MCP1/CCL2) Biomarker Activity (AID 2283073); conditions: primary human keratinocytes with fibroblasts; actives raise or lower the signal
Procedure, shortened: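 ELISA readout of MCP-1 after 24 h chemical dosing of a human skin primary co-culture of keratinocytes and foreskin fibroblasts. Activity was fitted in both directions against DMSO.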

[13] = read-out: Matrix Metallopeptidase 9 (MMP9), MMP9 (gene 4318); assay: BSK_KF3CT_MMP9: BioMAP Diversity Plus: KF3CT Assay for Matrix Metallopeptidase 9 (MMP9) Biomarker Activity (AID 2283074); conditions: primary human keratinocytes with fibroblasts; actives raise or lower the signal;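 on AC50: MMP9 protein level quantified by ELISA in the co-culture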
Procedure, shortened: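 Keratinocyte plus foreskin fibroblast human primary skin co-culture was dosed with chemical and MMP-9 was quantified by ELISA 24 h later. Bidirectional curve fitting used DMSO as negative control and activity baseline.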

[14] = read-out: urokinase plasminogen activator (uPA), PLAU (gene 5328); assay: BSK_KF3CT_uPA: BioMAP Diversity Plus: KF3CT Assay for urokinase plasminogen activator (uPA) Biomarker Activity (AID 2283075); conditions: primary human keratinocytes with fibroblasts; actives raise or lower the signal
Procedure, shortened: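 Human keratinocyte plus foreskin fibroblast primary co-culture exposed to chemical for 24 h. uPA levels were quantified by ELISA, and activity was fitted bidirectionally against a DMSO negative-control baseline.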

[15] = read-out: E-selectin (Homo sapiens) (UniProt P16581); assay: BSK_LPS_Eselectin: BioMAP Diversity Plus: LPS Assay for Eselectin Biomarker Activity (AID 2283077); conditions: primary human HUVEC with PBMC; actives raise or lower the signal
Procedure, shortened: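 Primary human vascular co-culture (endothelium plus PBMC) was dosed with chemical, then E-selectin quantified by ELISA at 24 h. Endpoint values derive from bidirectional curve fitting relative to DMSO.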

[16] = read-out: Interleukin-8 (IL8), CXCL8 (gene 3576); assay: BSK_LPS_IL8: BioMAP Diversity Plus: LPS Assay for Interleukin-8 (IL8) Biomarker Activity (AID 2283078); conditions: primary human HUVEC with PBMC; actives raise or lower the signal
Procedure, shortened: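 Readout is IL-8 by ELISA, taken 24 h after compounds were added to LPS-stimulated endothelial/PBMC co-cultures. Both increases and decreases relative to DMSO control were scored through bidirectional fitting.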

[17] = BSK_LPS_SRB: Viability Assessment in the BioMAP Diversity Plus: LPS Assay (AID 2283079); conditions: primary human HUVEC with PBMC;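 further: total protein by sulforhodamine B absorbance as a cytotoxicity measure; measured one day after compound addition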
Procedure, shortened: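 Readout is SRB absorbance at 560 nm (0.1% stain, TCA-fixed parallel cultures) as a total-protein cytotoxicity measure. Cells: primary human umbilical vein endothelium plus peripheral blood mononuclear cells, 24 h after chemical exposure; DMSO served as baseline.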

CD40, CD40 (gene 958) = assay: BSK_LPS_CD40: BioMAP Diversity Plus: LPS Assay for CD40 Biomarker Activity (AID 2283076); conditions: primary human HUVEC with PBMC; actives raise or lower the signal
Procedure, shortened: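 Cells were dosed, incubated 24 h, then assayed for CD40 by ELISA. Gain or loss of signal was analysed relative to DMSO controls. The culture paired human umbilical vein endothelium with peripheral blood mononuclear cells.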

[18] = read-out: Interleukin-1 alpha (IL1a), IL1A (gene 3552); assay: BSK_LPS_IL1a: BioMAP Diversity Plus: LPS Assay for Interleukin-1 alpha (IL1a) Biomarker Activity (AID 2283080); conditions: primary human HUVEC with PBMC; actives raise or lower the signal
Procedure, shortened: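 ELISA read-out of IL-1 alpha from a human primary vascular co-culture (endothelium plus PBMC) under LPS, sampled 24 hours post-dosing. Activity was fitted in both directions relative to DMSO controls.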

Measured: AC50

Sequence of E-selectin (Homo sapiens) (P16581 whole entry, looked up): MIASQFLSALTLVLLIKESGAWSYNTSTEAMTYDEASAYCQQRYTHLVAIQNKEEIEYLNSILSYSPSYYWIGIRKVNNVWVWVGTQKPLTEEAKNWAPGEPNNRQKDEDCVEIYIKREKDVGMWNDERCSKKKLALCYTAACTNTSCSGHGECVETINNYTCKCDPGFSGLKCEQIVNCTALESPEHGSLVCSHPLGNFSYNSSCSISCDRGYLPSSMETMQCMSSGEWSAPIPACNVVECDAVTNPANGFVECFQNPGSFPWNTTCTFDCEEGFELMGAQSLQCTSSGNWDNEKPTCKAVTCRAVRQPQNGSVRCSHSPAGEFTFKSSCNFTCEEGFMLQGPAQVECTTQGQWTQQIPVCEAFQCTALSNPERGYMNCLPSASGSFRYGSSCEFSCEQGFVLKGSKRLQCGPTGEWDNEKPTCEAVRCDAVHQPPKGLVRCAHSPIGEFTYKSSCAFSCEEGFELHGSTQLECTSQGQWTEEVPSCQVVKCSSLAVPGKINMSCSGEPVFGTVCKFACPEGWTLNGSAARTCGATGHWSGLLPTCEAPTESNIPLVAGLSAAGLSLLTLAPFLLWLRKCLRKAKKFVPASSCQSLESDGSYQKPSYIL

Cc1cc(C)c(O)c(C(C)(C)C)c1
inactive: [16]
active: [1] 35.2 µM | [2] 32.8 µM | [3] 34 µM | [4] 34.7 µM | [5] 30.9 µM | [6] 35.1 µM | [7] 34.2 µM | [8] 33.5 µM | [9] 31.1 µM | [10] 28.8 µM | [11] 30.8 µM | [12] 32.8 µM | [13] 30.2 µM | [14] 30.9 µM | [15] 32.1 µM | [17] 36.3 µM

FC(F)(F)C(F)(F)C(F)(F)C(F)(F)C(F)(F)C(F)(F)CC[Si](Cl)(Cl)Cl
not listed: [11]
inactive: all other assays above

OCC(F)(F)C(F)(F)C(F)(F)C(F)(F)C(F)(F)C(F)(F)CO
not listed: [11] | CD40, CD40 (gene 958) | [18]
inactive: all other assays above

CCN(CCO)S(=O)(=O)C(F)(F)C(F)(F)C(F)(F)C(F)(F)C(F)(F)C(F)(F)C(F)(F)C(F)(F)F
inactive: [3] | [6] | [8] | [10] | [12] | [14] | [15] | [16]
active: [1] 21.9 µM and 2.95 µM | [2] 22.1 µM and 19.1 µM | [3] 50.1 µM | [4] 30 µM and 12.8 µM | [5] 37.2 µM and 25.4 µM | [7] 33.7 µM and 30 µM | [9] 20.8 µM and 30 µM | [12] 14.4 µM | [13] 21.7 µM and 20.9 µM | [15] 5.95 µM | [17] 39.4 µM and 38.2 µM

O=S(=O)(O)CCC(F)(F)C(F)(F)C(F)(F)C(F)(F)F
not listed: [11] | CD40, CD40 (gene 958) | [18]
inactive: all other assays above

C[Si](Cl)(Cl)CCC(F)(F)C(F)(F)C(F)(F)C(F)(F)C(F)(F)C(F)(F)F
inactive: [1] | [3] | [5] | [6] | [7] | [8] | [9] | [10] | [12] | [13] | [14] | [15] | [16] | [17] | [18]
active: [2] 1.26 µM and 1.52 µM | [3] 1.18 µM | [4] 1.4 µM and 876 nM

Nc1cc([N+](=O)[O-])cc(Cl)c1O
not listed: CD40, CD40 (gene 958) | [18]
inactive: all other assays above

O=C(Cl)C(F)(F)C(F)(F)C(F)(F)C(F)(F)C(F)(F)C(F)(F)C(F)(F)F
active: [16] 20.2 µM and 16.6 µM
inactive: [1] | [2] | [3] | [4] | [5] | [6] | [7] | [8] | [9] | [10] | [12] | [13] | [14] | CD40, CD40 (gene 958) | [15] | [16] | [17] | [18]
